Compound activity from PubChem.
TDP1 cell CPT = qHTS for Inhibitors of human tyrosyl-DNA phosphodiesterase 1 (TDP1): qHTS in cells in presence of CPT | chicken DT40 Tdp1-/-;hTDP1 cells + 20 nM CPT, ATP luminescence, 48 h | Potency, µM (top dose mostly 46.2 µM), actives largely listed as inhibitors | hit rate 12% among 420,000 | AID 686979, 2013; note: nearly all actives have a fitted effect of over 55% in size
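Chicken DT40 Tdp1-/- cells complemented with human TDP1, 400 cells/well, exposed to compounds plus 20 nM camptothecin for at least 48 h at 37 C; viability read as ATP content by CellTiter-Glo luminescence.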
TDP1 cell noCPT = qHTS for Inhibitors of human tyrosyl-DNA phosphodiesterase 1 (TDP1): qHTS in cells in absence of CPT; hit rate 15% among 420,000; Potency, µM (titrated, usually from 46.2 µM), hits mostly inhibitors; DT40 Tdp1-/- hTDP1 cells, no CPT, ATP luminescence, 48 h; note: nearly all actives have a fitted effect of over 55% in size
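Camptothecin absent (DMSO only). Human TDP1-complemented DT40 knockout cells, 400 cells/well, 37 °C for minimum 48 hr; ATP measured via CellTiter-Glo, 30 min dark incubation, luminescence.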
CtBP-E1A blk = qHTS Assay for Inhibitors of the CtBP/E1A Interaction. CtBP / adenovirus E1A interaction (AlphaScreen). activity change, % (concentration not given with the values). hit rate 0.49% among 340,000. AlphaScreen GST-E1A/His-CtBP binding, 1536-well; stronger effect = lower value; in the data active = activity change below about -65%; inconclusive = mostly about -30% to -63%
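In 5 uL wells, 23 nL compound meets equimolar GST-E1A and His-CtBP (5X stock 125 nM each) for 2 h, 37 °C. Beads (5X, 50 ug/mL) then 1 h, 37 °C, dark.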
Six1-Eya2 inh = qHTS Assay for Inhibitors of the Six1/Eya2 Interaction; Homeobox protein SIX1 (Homo sapiens) + Protein phosphatase EYA2 (Homo sapiens), …; AlphaScreen GST-Six1/His-Eya2 binding, biochemical; stronger effect = lower value; activity change, % (test concentration not listed); hit rate 0.56% among 360,000; in the data active = activity change below about -65%; inconclusive = mostly about -30% to -63%
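GST-Six1 + His-Eya2 (5X stock: 250/500 nM); Tris pH 8.0, 300 mM NaCl, 0.05% BSA, 0.02% Tween 20; GSH donor/Ni acceptor beads; 1 h 37 °C dark; AlphaScreen readout.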
TDP1 block = qHTS Assay for Inhibitors of Tyrosyl-DNA Phosphodiesterase (TDP1). Tyrosyl-DNA phosphodiesterase 1 (Homo sapiens), Q9NUW8. Potency, µM (top dose mostly 130 µM), hits mostly inhibitors. hit rate 0.28% among 350,000. recombinant TDP1, AlphaScreen DNA substrate cleavage; note: nearly all actives have a fitted effect of over 40% in size
Target sequence (Q9NUW8 whole entry, looked up): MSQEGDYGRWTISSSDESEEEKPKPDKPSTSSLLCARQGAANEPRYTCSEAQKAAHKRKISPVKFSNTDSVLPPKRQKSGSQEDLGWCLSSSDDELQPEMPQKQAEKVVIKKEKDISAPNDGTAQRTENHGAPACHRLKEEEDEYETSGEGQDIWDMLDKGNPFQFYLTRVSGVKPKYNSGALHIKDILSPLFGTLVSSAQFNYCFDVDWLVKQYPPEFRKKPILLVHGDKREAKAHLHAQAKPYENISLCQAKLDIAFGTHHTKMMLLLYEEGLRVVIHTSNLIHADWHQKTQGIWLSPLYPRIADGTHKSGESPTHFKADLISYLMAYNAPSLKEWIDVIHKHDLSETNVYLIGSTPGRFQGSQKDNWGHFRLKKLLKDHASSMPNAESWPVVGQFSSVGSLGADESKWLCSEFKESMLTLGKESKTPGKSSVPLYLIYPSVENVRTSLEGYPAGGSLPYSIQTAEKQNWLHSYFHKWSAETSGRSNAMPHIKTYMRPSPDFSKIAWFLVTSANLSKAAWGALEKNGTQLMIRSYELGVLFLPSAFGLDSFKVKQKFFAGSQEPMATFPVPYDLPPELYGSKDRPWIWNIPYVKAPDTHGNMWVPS
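Recombinant E. coli-expressed Tdp1 (1 nM) preincubated with compound 15 min at RT, then 5'-biotin/3'-phosphotyrosine-FITC DNA substrate (15 nM) added for 5 min. AlphaScreen beads (10 ug/ml) added, 10 min RT; tyrosine-FITC cleavage read as signal loss.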
IL1B secr inh = qHTS for Inhibitors of Inflammasome Signaling: IL-1-beta AlphaLISA Primary Screen; THP-1 LPS/ATP IL-1B secretion, AlphaLISA, 16 h; stronger effect = lower value; activity change, % at 57.5 µM; hit rate 4.7% among 360,000; in the data active = activity change below about -50%; inconclusive = mostly about -30% to -49%
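THP-1 cells pretreated 1 hr with compounds (up to 57.5 uM final), then stimulated with LPS (250 ng/mL final) plus ATP (1.25 mM final); secreted IL-1B measured by AlphaLISA after 16 hr, decreased signal indicating inhibition.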
Numbers stand for hits; . = inactive; ? = inconclusive; / = no result shown. Hits are enriched below; roughly 18% of the tested compounds scored in any of these assays. Unless noted, calls come from the whole dose curve; as a rule, active = well fitted curve in the direction sought with a large enough effect; inconclusive = small, poorly fitted or top-dose-only effect, or another doubt; inactive = no such curve, though single readings can be large; an effect the other way counts as inactive or inconclusive.

SMILES	TDP1 cell CPT	TDP1 cell noCPT	CtBP-E1A blk	Six1-Eya2 inh	TDP1 block	IL1B secr inh
O=C(CNC(=O)c1cccc(Cl)c1)Nc1ccc(F)c(F)c1F	.	.	/	.	/	.
O=C(COc1ccc(Cl)cc1Cl)Nc1cccc(-c2ccc(N3CCOCC3)nn2)c1	18µM	?	.	.	/	.
Cc1cc([N+](=O)[O-])ccc1Nc1nc2ccccc2n2cnnc12	?	?	/	.	/	.
COC(=O)c1ccccc1N/C=C1\CCc2c(c(C)nn2-c2ccccn2)C1=O	16µM	?	.	.	.	.
CCn1c(CSc2nc3ccccc3s2)nnc1SCC(=O)c1ccc(Cl)cc1	16µM	21µM	.	.	.	.
COc1ccc(C#Cc2c(-c3ccc(OC)cc3)oc3ccc(-c4ccc(OC)cc4)cc23)cc1	.	.	.	.	/	.
CCCCNC(=O)c1cc2c(=O)n3cccc(C)c3nc2n(CCN2CCOCC2)c1=N	?	?	.	.	.	.
CCN(CC)C(=O)CSc1nc2ccccc2c(=O)n1CC1CCCCC1	23µM	16µM	.	.	.	.
CC(=O)NN1CCc2cc3ccc(C)cc3nc21	.	.	.	.	/	.
COc1ccc(NC2CCCN(C(=O)COc3ccc(Cl)cc3C)C2)cc1OC (stereo not given)	23.1µM	25.9µM	.	.	.	.
c1ccc(C2Nc3cccc4cccc(c34)N2)cc1	18µM	.	.	.	/	.
CCc1nc(NC(C)(C)C)c2cnn(-c3ccccc3)c2n1	?	18.4µM	.	.	.	.
COc1ccc(NC(=O)C2CCCN(c3nnc(C)c4c(C)n(-c5ccccc5)nc34)C2)cc1Cl (stereo not given)	10.3µM	16.4µM	/	/	.	/
CNC(=S)N(CCc1c(C)[nH]c2ccc(Cl)cc12)Cc1cccnc1	.	?	.	.	/	?
COc1ccc(-c2csc(NC(=O)C3=NN(c4ccccc4)C(=O)CC3)n2)cc1	14.6µM	16.4µM	.	.	.	.
Cc1ccc(C(=O)Nc2cccc([N+](=O)[O-])c2)cc1S(=O)(=O)Nc1cccc(C(=O)O)c1	?	?	/	?	.	.
COc1cccc2ccc(/C=C/c3ccc4c(c3)OCO4)nc12	?	?	/	/	.	/
CC(C)C(NC(=O)CCNC(=O)c1ccc(C(C)(C)C)cc1)c1nc2ccccc2[nH]1 (stereo not given)	?	18.4µM	.	.	.	.
COC(=O)N/N=C/c1cn(CCCOc2ccccc2)c2ccccc12	26µM	?	.	.	.	.
Clc1cccc(Cl)c1CN1CCN(c2ncccn2)CC1	?	?	.	.	/	.
COc1ccccc1NC(=O)COC(=O)Cn1cnc2c1c(=O)n(C)c(=O)n2C	?	.	.	.	.	.
CCOC(=O)C1(Cc2cccc(F)c2)CCN(Cc2cn(CC)nc2C)CC1	.	?	/	.	/	.
Cc1nc(N/N=C/c2ccc(Br)cc2)cc(N2CCOCC2)n1	7.31µM	?	.	.	/	.
